Test results reported in the supplement of paper PMC13380429.
Unmarked numbers belong to inactive results.

tested on: Vero E6 infected with SARS-CoV-2; assay: inhibition of SARS-CoV-2 cytopathic effect; higher = more antiviral protection, active = above 15; conditions: 1 nM; 48 h

In order of rising “inhibition of SARS-CoV-2 cytopathic effect” value:
1. CC1(C)OC[C@@H](COC(=O)CCc2ccc(OC[C@@H](O)CNCCNC(=O)N3CCOCC3)cc2)O1 [landiolol]  -7.81%
2. CO/N=C(\C(=O)N[C@@H]1C(=O)N2C(C(=O)O)=C(CSc3nc(C)c(CC(=O)O)s3)CS[C@H]12)c1csc(N)n1 [cefodizime]  -6.45%
3. CS(=O)(=O)c1ccc([C@@H](O)[C@@H](CF)NC(=O)C(Cl)Cl)cc1 [florfenicol]  -5.27%
4. O=C(O)c1ccccc1-c1ccc(C(F)(F)F)cc1 [xenalipin]  -4.08%
5. CNC(=O)[C@@H](NC(=O)[C@H](CC(C)C)[C@H](O)C(=O)NO)C(C)(C)C [marimastat]  -4.07%
6. Cc1cc(-c2nc(C(=O)Nc3cn(C4CCOCC4)nc3C(N)=O)co2)ccn1  -2.34%
7. CCOC(=S)SSC(=S)OCC [dixanthogen]  -1.96%
8. CC(=O)N[C@@H](CC(=O)O)C(=O)N[C@@H](CCC(=O)O)C(=O)O [spaglumic-acid]  -1.79%
9. S=C=Nc1ccc(N=C=S)cc1 [bitoscanate]  -1.75%
10. C[C@H](CCC(=O)O)[C@H]1CC[C@H]2[C@@H]3C[C@H](O)[C@@H]4C[C@H](O)CC[C@]4(C)[C@H]3CC[C@]12C [Hyodeoxycholic acid (HDCA)]  -1.55%
11. C=CC(=O)c1ccc2ccccc2c1 [JAK3-inhibitor-V]  -1.46%
12. COc1ccc(-c2oc3c(CC=C(C)C)c(O)cc(O)c3c(=O)c2O)cc1 [icaritin]  -1.11%
13. CN(C)Cc1c(C(=O)NCCOc2ccc(C(=O)NO)cc2)oc2ccccc12  -1.08%
14. CN(C)c1cccc(-c2c3c(=O)n(-c4ccccc4Cl)[nH]c3cc(=O)n2C)c1  -1.01%
15. N[C@H]1CC[C@H](N[C@@H]2C[C@H]2c2ccccc2)CC1  -0.96%
16. O=C(Nc1ccccc1C(=O)Nc1ccc(CCO)cc1)c1ccc([N+](=O)[O-])cc1  -0.75%
17. Cc1ncc(CSSCc2cnc(C)c(O)c2CO)c(CO)c1O [pyritinol]  -0.56%
18. C=C[C@@H]1C[C@]1(NC(=O)[C@@H]1C[C@@H](Oc2ncc(OC)c3ccc(Cl)cc23)CN1C(=O)[C@@H](NC(=O)OC(C)(C)C)C(C)(C)C)C(=O)NS(=O)(=O)C1CC1 [asunaprevir]  -0.2%
19. C[C@@H](NC(=O)c1ncnc(N)c1Cl)c1ncc(C(=O)Nc2cc(C(F)(F)F)c(Cl)cn2)s1  -0.01%
20. CCCN(CCC)[C@H]1CCc2ccc(O)cc2C1 [7-hydroxy-DPAT]  0.73%
21. CCn1c(-c2nonc2N)nc2cncc(C(=O)N3CC[C@H](N)C3)c21  0.81%
22. CC1=C(/C=C/C(=C/C=C/C(C)=C/C(=O)O)c2ccc(C)cc2)C(C)(C)CCC1  0.94%
23. Oc1cc2c(cc1O)[C@H](Cc1cccc3ccccc13)NCC2  1.2%
24. NC(N)=Nc1nc(CSCC/C(N)=N/S(N)(=O)=O)cs1 [Famotidine]  1.28%
25. Nc1ccc(S(=O)(=O)Nc2ccnn2-c2ccccc2)cc1 [sulfaphenazole]  2%
26. C[C@@H]1CN(c2c(F)c(N)c3c(=O)c(C(=O)O)cn(C4CC4)c3c2F)C[C@H](C)N1 [sparfloxacin]  2.08%
27. COc1ccc(-c2cc(C(F)F)nn2-c2ccc(S(N)(=O)=O)cc2)cc1F [deracoxib]  2.3%
28. C=CCNc1c(O)cc2c(O)c1C[C@@H](C)C[C@H](OC)[C@H](O)[C@@H](C)/C=C(\C)[C@H](OC(N)=O)[C@@H](OC)/C=C\C=C(/C)C(=O)N2 [retaspimycin]  2.45%
29. Cc1cc(C(=O)Nc2nc3cccc(Cl)c3n2[C@@H]2CCCCN(C(=O)/C=C/CN(C)C)C2)ccn1  2.52%
30. Nc1nc(N)nc(-c2cc(Cl)ccc2Cl)n1 [irsogladine]  2.68%
31. O=C(O)[C@H](Cc1c[nH]c2ccccc12)N1C(=O)c2ccccc2C1=O  2.9%
32. CC1(C)CCC(C)(C)c2cc(Cn3cccn3)c(/C=C/c3ccc(C(=O)O)cc3)cc21 [palovarotene]  3.77%
33. CSC[C@H](N)C(=O)O [S-methylcysteine]  4.21%
